Screen size: about 3,300 compounds; about 35 (1%) were called active. A selection follows. A number with no mark means an inactive call. Cut-off read from the data, not from the text of the source: active = inhibition above about 11%; inactive = the rest.
biological target: 1-phosphatidylinositol 4,5-bisphosphate phosphodiesterase beta-3 (Homo sapiens) (UniProt Q01970); assay: retest of human PLCB3 enzyme blockers – biochemical, fluorescence, purified enzyme, confirmation (AID 743261); conditions: purified PLC-beta3, fluorogenic substrate fluorescence; at 12.3 µM; active compounds read high
Sequence (Q01970 whole entry, looked up): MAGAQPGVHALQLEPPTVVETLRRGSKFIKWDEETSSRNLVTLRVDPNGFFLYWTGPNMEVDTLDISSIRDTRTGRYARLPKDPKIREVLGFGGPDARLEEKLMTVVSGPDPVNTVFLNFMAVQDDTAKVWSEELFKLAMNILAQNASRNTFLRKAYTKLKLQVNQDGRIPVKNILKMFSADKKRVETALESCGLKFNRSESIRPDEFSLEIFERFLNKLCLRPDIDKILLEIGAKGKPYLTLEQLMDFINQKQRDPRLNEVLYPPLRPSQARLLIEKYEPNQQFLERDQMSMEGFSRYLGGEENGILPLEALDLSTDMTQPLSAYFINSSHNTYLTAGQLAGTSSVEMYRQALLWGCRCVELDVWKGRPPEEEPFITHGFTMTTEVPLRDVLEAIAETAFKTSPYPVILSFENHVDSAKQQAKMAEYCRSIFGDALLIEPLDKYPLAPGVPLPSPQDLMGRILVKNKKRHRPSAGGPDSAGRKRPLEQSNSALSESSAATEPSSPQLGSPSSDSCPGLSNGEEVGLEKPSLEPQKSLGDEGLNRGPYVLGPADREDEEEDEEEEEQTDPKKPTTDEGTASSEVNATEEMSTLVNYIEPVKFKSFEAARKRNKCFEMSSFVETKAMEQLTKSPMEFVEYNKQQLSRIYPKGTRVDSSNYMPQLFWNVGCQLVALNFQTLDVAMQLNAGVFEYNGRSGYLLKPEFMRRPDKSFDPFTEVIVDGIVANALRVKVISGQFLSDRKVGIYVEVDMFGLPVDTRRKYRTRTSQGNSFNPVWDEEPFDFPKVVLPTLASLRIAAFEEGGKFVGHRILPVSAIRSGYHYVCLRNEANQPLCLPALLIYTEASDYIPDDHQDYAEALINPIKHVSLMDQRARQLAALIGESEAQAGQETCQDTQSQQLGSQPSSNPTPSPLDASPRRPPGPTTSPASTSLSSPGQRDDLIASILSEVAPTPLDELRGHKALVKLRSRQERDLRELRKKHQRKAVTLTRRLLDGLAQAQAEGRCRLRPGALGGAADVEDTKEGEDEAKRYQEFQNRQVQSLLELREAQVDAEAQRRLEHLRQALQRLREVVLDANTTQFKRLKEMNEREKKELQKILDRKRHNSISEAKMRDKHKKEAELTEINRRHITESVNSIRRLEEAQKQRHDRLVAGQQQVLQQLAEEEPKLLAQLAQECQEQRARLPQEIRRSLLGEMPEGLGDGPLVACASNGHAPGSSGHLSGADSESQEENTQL

SMILES | inhibition [%]
COc1ccc(-c2ccc(CN3C(CC(C)C)C(=O)N(Cc4cn(CC5CCCCC5)nn4)CCS3(=O)=O)cc2)cc1 (configuration not stated) | -1.28
COC(=O)N(C)C[C@@H]1OCc2cnnn2CCCC(=O)N([C@@H](C)CO)C[C@@H]1C | -4.12
CN(C)S(=O)(=O)c1cccc(NC(=O)COC(=O)C2(c3ccccc3F)CCCC2)c1 | 0.6
COc1ccc(S(=O)(=O)N2CCC(C(=O)OCC(=O)c3ccccc3)CC2)cc1[N+](=O)[O-] | 0.58
O=C(/C=C/c1c(F)cccc1Cl)Nc1nn[nH]n1 | -1.92
Cc1nc2ccccc2nc1CC(O)(c1ccccc1)c1ccccc1 | 1.99
C=CCSC(CC)(CC)C(N)=O | 3.18
CCOC(=O)N1CCC(c2cc(=O)n(-c3ccccc3)[nH]2)CC1 | 2.09
O=C(Nc1ccc(Br)cc1)C1CCC(=O)N1Cc1ccccc1Cl (configuration not stated) | -0.11
CC(C)(C)c1ccc(C(=O)Nc2cc(Cl)c(Br)cc2C(=O)O)cc1 | -8.39
O=C(C[C@H]1C(=O)N(c2ccc(F)c(F)c2)C[C@@H]1Cc1ccccc1)Nc1ccccc1 | 9.92
N#C[C@]1(S(=O)(=O)c2ccccc2)C[C@@H]2ON=C(c3cccc(Br)c3)[C@@H]2C1 | 0.44
CC(=O)C12CC(C)=C(C)CC1CC1C3CCC4=CC(=O)CCC4(C)C3CCC12C (configuration not stated) | -2.56
CNC(=O)c1ccc(NC(=O)c2cccc(C(F)(F)F)c2)cc1 | -1.78
CCOc1ccccc1NC(=O)c1cccnc1 | -4.38
COc1ccc(C(N)c2csc(NC(=O)Nc3cccc(C(F)(F)F)c3)n2)cc1 (configuration not stated) | 3.1
CCN(CC)Cc1csc2ccc(Br)cc12 | 0.36
Cc1cccc(C(=O)NCCCN2CCCC2=O)c1 | 2.72
Cc1cc(NC(=O)CN2C(=O)NC(CC(C)C)C2=O)no1 (configuration not stated) | 0.1
O=[N+]([O-])c1cc(C(F)(F)F)ccc1NN=C1CCCC1 | 2.81
Cc1nc2ccc(NC(=O)c3cccc(S(=O)(=O)N4CCOCC4)c3)cc2s1 | -9.8
O=c1c2ccccc2c(-c2ccccc2)nn1Cc1ccccc1 | -6.9
CC(C)Oc1ccc(CC(=O)NNC(=S)Nc2ccc(Br)cc2)cc1 | -6.23
CCc1c(C)n([O-])c2c([n+]1=O)CCCCC2 | -2.11
O=C(c1ccc2c(c1)OCO2)N1CCNc2ccccc2C1 | -2.69
COc1ccc(/C(C)=N/N2CCOCC2)c(O)c1 | -14.9
Cc1ccc(-n2ncc3c2CC(C)(C)CC3NC(=O)CCc2cnn(C)c2)cc1 (configuration not stated) | 0.66
